High-throughput results from PubChem BioAssay.
TEAD-YAP block = TEAD-YAP interaction inhibition; HEK-TIYL cells, TEAD-Gal4/YAP UAS-luciferase luminescence; inhibition, % at 9.12 µM; 640,000 compounds, 1.4% hits; in the data active means inhibition above about 32%
FBW7 act = human FBW7 E3 ligase activation, primary screen. AlphaScreen FBW7–phospho-cyclin E peptide binding, activator screen. Q969H0. normalized activity (activation), % at 26.1 µM. 650,000 compounds, 0.13% hits; in the data active means normalized activity above about 1.9%;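 further: purified mutant Fbw7 with reduced substrate affinity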
Target sequence (Q969H0 whole entry, looked up): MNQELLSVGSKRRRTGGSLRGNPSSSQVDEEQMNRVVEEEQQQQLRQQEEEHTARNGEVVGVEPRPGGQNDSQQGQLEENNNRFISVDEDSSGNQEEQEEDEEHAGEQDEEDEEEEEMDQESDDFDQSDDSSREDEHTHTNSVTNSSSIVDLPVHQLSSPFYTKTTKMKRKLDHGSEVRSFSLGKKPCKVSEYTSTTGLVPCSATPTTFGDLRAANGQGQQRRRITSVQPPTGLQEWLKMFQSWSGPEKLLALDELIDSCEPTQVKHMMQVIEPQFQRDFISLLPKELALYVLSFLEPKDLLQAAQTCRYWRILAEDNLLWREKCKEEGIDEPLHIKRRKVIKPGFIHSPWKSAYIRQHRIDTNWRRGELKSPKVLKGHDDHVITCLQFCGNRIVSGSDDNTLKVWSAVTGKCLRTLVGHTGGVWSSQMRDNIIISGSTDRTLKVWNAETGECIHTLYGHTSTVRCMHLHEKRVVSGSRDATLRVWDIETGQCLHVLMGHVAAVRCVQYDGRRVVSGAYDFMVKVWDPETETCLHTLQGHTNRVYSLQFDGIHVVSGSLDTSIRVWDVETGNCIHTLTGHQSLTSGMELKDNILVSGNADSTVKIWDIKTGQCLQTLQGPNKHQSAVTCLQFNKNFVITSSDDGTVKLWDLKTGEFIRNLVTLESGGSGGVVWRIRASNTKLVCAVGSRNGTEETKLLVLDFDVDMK
GPR151 activ = activates the human receptor GPR151; activation, % at 11.2 µM; PathHunter beta-arrestin GPR151 cells, luminescence; AID 1508602; 650,000 compounds, 1% hits; in the data active means activation above about 4.9%
MITF primary = inhibitors of human MITF; 650,000 compounds, 0.91% hits; AlphaScreen MITF homodimerization, bead proximity signal; O75030; inhibition, % at 2.6 µM; AID 1259374; in the data active means inhibition above about 50%
MITF inh conf = confirmation of human MITF inhibitors; shares compounds with MITF primary; AlphaScreen MITF homodimerization, biotin/His-MITF beads; inhibition, % at 2.6 µM; 4,700 compounds, 16% hits;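 active means inhibition above a cutoff derived from the DMSO control wells, cut at about 28% in these data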;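 further: inhibitors lower the bead chemiluminescence by keeping MITF from dimerizing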
AlphaScreen DR = optically interferes with AlphaScreen signal in dose response; shares compounds with MITF primary; AlphaScreen optical interference counterscreen, cell-free; IC50, µM; 480 compounds, 6% hits; AID 1259373; call rule not given here
AS interf ctr = optically interferes with AlphaScreen signal; shares compounds with MITF primary; LysRS AlphaScreen counterscreen, signal interference, triplicate; inhibition, % at 2.6 µM; 4,700 compounds, 7.6% hits;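 active means inhibition above a cutoff derived from the DMSO control wells, cut at about 30% in these data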
Each line names hits and unclear results; the compound was inactive in the other large screens (follow-up assays come after a bar, where shown); ! = repeats disagree. In the library only some 3.4% were active in any assay of this set; here they are far more common.

CCC(=O)c1ccccc1OCCN1CCN(Cc2ccccc2)CC1	MITF primary 66 | MITF inh conf inactive | AS interf ctr inactive
Oc1ccc(Br)cc1C1CC(c2cccc(Br)c2)=NC(c2ccc(Cl)cc2Cl)N1 (stereo not given)	none
CC(NC(=O)C1CC1)C(c1cccs1)N1CCN(c2ccccc2F)CC1 (stereo not given)	none
COc1ccc(CN2CCN(Cc3ccc(Cl)cc3)CC2)c2ccccc12	MITF primary 83 | MITF inh conf inactive | AS interf ctr inactive
CCc1ccc(S(=O)(=O)Nc2cc(-n3c(C)nc4ccccc4c3=O)ccc2F)s1	none
O=C(c1csc(-n2cccc2)n1)N1CCN(c2ccccn2)CC1	MITF primary 60 | MITF inh conf inactive | AS interf ctr inactive
Cc1cccc(CNCc2cc(NC(=O)c3ccccn3)cc(C(=O)N(C)C)c2)c1	MITF primary 69 | MITF inh conf inactive | AS interf ctr inactive
CCn1nc(C(=O)Nc2nc3ccccc3s2)cc1C	TEAD-YAP block 88, MITF primary 69 | MITF inh conf inactive | AS interf ctr inactive
OCCNc1nc(NCc2ccc3c(c2)OCO3)nc2c1ncn2-c1ccsc1	none
CCCS(=O)(=O)N1CCN(C(=O)COc2ccc(C)cc2)CC1	none
O=C(CC(NCc1ccccc1)C(=O)O)Nc1cccc(C(F)(F)F)c1 (stereo not given)	MITF primary 89 | MITF inh conf inactive | AS interf ctr inactive
CC(=O)NC(=S)NNC(=O)c1ccccc1O	MITF primary 76 | MITF inh conf 39 | AS interf ctr 100
COc1ccccc1C(=O)NC1(C(F)(F)F)NC(=O)N(c2ccccc2)C1=O (stereo not given)	MITF primary 87.5 | MITF inh conf inactive | AS interf ctr inactive
Fc1ccccc1N1CCN(C2CCN(Cc3cccnc3)CC2)CC1	MITF primary 82.1 | MITF inh conf inactive | AS interf ctr inactive
COc1ccc(OCC(=O)OCC(=O)COC(=O)COc2ccc(OC)cc2)cc1	MITF primary 77 | MITF inh conf inactive | AS interf ctr inactive
CC1(C)N=C(N)N=C(N)N1c1ccc(F)cc1	none
c1ccc(CNc2nc(-c3ccccn3)nnc2-c2ccccc2)cc1	MITF primary 105.6 | MITF inh conf 100.5 | AS interf ctr 100.3
C=CCc1cccc(Cl)c1OCCCN1CCNCC1	MITF primary 53 | MITF inh conf inactive | AS interf ctr inactive
O=[N+]([O-])c1ccc(N/N=C/c2ccc(Oc3ccc([N+](=O)[O-])cn3)cc2)nc1	none
COc1ccc(CNc2nc(C)c(-c3ccn(C)n3)s2)c(F)c1	none
NCCCNc1c2c(nc3cc(-c4ccc(Cl)cc4)nn13)CCC2	MITF primary 54.2 | MITF inh conf inactive | AS interf ctr inactive
O=C(C1CCC1)N1CCC(Cn2cnc3ccccc32)CC1	MITF primary 52 | MITF inh conf inactive | AS interf ctr inactive
O=C(CSc1nnc(NC(=O)C2CCC2)s1)Nc1nccs1	none
OC(COCCOc1ccc(Cl)cc1)CN1CCN(Cc2ccccc2)CC1 (stereo not given)	none
COC(=O)CCc1cc2c(C)cc(=O)oc2cc1OCc1ccc(C)cc1	MITF primary 78.5 | MITF inh conf 37.6 | AlphaScreen DR inactive | AS interf ctr inactive
CCCCCC(=O)Nc1nnc(COc2ccccc2)s1	none
CCCSc1nc(-c2ccccc2)cc(-c2ccccc2OC)c1C#N	none
CCCCC[C@H]1O[C@H]1C/C=C\C/C=C\C/C=C\CCCC(=O)O	none (no result: TEAD-YAP block, FBW7 act)
CC1=CC(C)(C)N(S(C)(=O)=O)c2ccc(OS(C)(=O)=O)cc21	none
CCCc1nc2ccccc2n1CC(O)COc1cc(C)ccc1Cl (stereo not given)	none
CCc1ccccc1NC(=O)CCC(=O)OCC(=O)c1ccc(C)cc1	none
CC(c1ccccn1)N(CCN(C)C)C(=S)Nc1cccc(F)c1 (stereo not given)	MITF primary 87.5 | MITF inh conf 42.5 | AS interf ctr 95.9
COc1ccc(CC2(CO)CCN(Cc3cccc4cccnc34)CC2)cc1	none
COc1ccc(C[C@@H]2NC(=O)[C@H]3CN(C(=O)NC4CCCCC4)CCN3C2=O)cc1	MITF primary 73 | MITF inh conf 62 | AlphaScreen DR inactive | AS interf ctr inactive
COC1(OC)N=C(N)C2(C#N)C(c3ccc(C)cc3)C12C#N (stereo not given)	MITF primary 55 | MITF inh conf inactive | AS interf ctr inactive
CCC1(C2CCN(Cc3sccc3C)CC2)NC(=O)N(CCc2scnc2C)C1=O (stereo not given)	none
COc1ccc(C2/C(=C(/O)c3ccc(C)cc3)C(=O)C(=O)N2CC(C)O)cc1OC (stereo not given)	MITF primary 68 | MITF inh conf inactive | AS interf ctr inactive
COc1cc(OC)cc(C(=O)N(C)CCc2ccccn2)c1	MITF primary 70.9 | MITF inh conf inactive | AS interf ctr inactive
Cc1cc(C)c(OCCCCN2CCNCC2)c(Cl)c1	MITF primary 70 | MITF inh conf inactive | AS interf ctr inactive
COc1ccc(NC(=O)C2(N(Cc3ccco3)C(=O)Cc3nc(N)n[nH]3)CCCCC2)cc1	none
OCCN1CCN(Cc2ccc(O)cc2)CC1	MITF primary 86 | MITF inh conf inactive | AS interf ctr inactive
CCOCCCNC(=O)c1ccc2nc(-c3ccco3)c(-c3ccco3)nc2c1	none
Cc1nc2cc(C(=O)NCCN3CCOCC3)ccc2n1-c1cccc(Cl)c1	none
O=C(Nc1cccc(-c2nc3ccccc3o2)c1)c1cc(=O)c2ccccc2o1	none
CC(C)Nc1cc(N(C)CCO)c2noc3c2c1C(=O)c1ccccc1-3	none
CN(Cc1ccccc1)C(=O)CCC1CCN(C(=O)CCn2cnnn2)CC1	none
CC(=O)Nc1ccc(CN2CCN(C)CC2)cc1	MITF primary 79.9 | MITF inh conf inactive | AS interf ctr inactive
COCCCNCCOCCOc1ccc(C)cc1[N+](=O)[O-]	none
NC(=O)c1ccc(Nc2cc(-c3ccccc3)ccn2)cc1	none
CCOC(=O)C1C(=O)C=C(c2cccc(OC)c2)CC1c1cccs1 (stereo not given)	none
Cc1ccc(NS(=O)(=O)c2ccc(-n3cccn3)cc2)cc1C	none
COc1ccc(-c2cc(C(F)(F)F)n3nc(C(=O)N4CCN(c5cccc(Cl)c5)CC4)cc3n2)cc1	none
C[C@@H](OCc1ccccc1)[C@@H]1NC(=O)[C@H]2CN(C(=O)NC3CCCCC3)CCN2C1=O	MITF primary 80 | MITF inh conf 73 | AlphaScreen DR inactive | AS interf ctr inactive
C/C=C/c1ccc(OCCOCCN(C)C)c(OC)c1	MITF primary 69.8 | MITF inh conf inactive | AS interf ctr inactive
CCCn1c(=NC(=O)c2c(F)cccc2F)c(C(=O)OCC)cc2c(=O)n3ccccc3nc21	none
CCOc1ccc(NC(=O)CSc2nnc(-c3cc(OC)c(OC)c(OC)c3)c(-c3cc(OC)c(OC)c(OC)c3)n2)cc1	none
Cc1oc2c(c1CC(=O)O)C(=O)CC(C)(C)C2	none
Cc1cc(C)nc(N/N=C/c2cc([N+](=O)[O-])ccc2O)n1	none
CC(C)CC(=O)N1CCN(C(=O)c2cccs2)CC1	none
Cc1ccc(C(C)CCN2CCC3(CCC(CNC(=O)c4ccccc4)O3)CC2)o1 (stereo not given)	none
COc1ccc(-n2c(SCC(=O)/C(C#N)=C(\C)N)nc3ccccc32)cc1	MITF primary 69.8 | MITF inh conf inactive | AS interf ctr inactive
